# The list is a sample of the results.
# aSyn 5UTR act = Activators via SNCA 5'UTR binding, MLPCN | alpha-synuclein 5'UTR reporter, activators screen | activity score, % (tested at 7.5 µM), hits read low | 300,000 tested, 7.1% active | AID 1814; in the data active means activity score below about -60%
# The depositor's hits bear a star.
SMILES,aSyn 5UTR act
CCOc1ccc(-c2ccc(SCc3ccccn3)nn2)cc1,-132*
CCCCCCc1cc2cc(C(=O)Nc3cccc(OC)c3)c(=O)oc2cc1O,63
Cc1cc2ccccn2c1C(=O)Nc1ccc(Cl)cc1,-117*
COc1cccc(/C=N/Nc2cc(N3CCOCC3)ncn2)c1O,72
COc1ccc2cc(C3CC(c4cccs4)=NN3S(C)(=O)=O)c(Cl)nc2c1 (stereo not drawn),-62*
O=C(N/N=C/c1cccnc1)c1ccc(NC(=O)C(c2ccccc2)c2ccccc2)cc1,111
CCOc1cc(/C=C2\CN(C)C/C(=C\c3ccc(O)c(OCC)c3)C2=O)ccc1O,96
O=C(CSc1nnc2ccccn12)Nc1ncc(Cl)cc1Cl,-78*
COc1ccc(-c2cc(=O)c3cc(C)ccc3[nH]2)cc1,-63*
CCC1CCC(C(=O)NC(C(=O)Nc2ccc3c(c2)OCCO3)C(C)C)CC1 (stereo not drawn),-84*
COc1ccc2nc(NC(=O)c3cc(C)oc3C)sc2c1,-140*
O/N=C\c1ccc(-c2ccccc2)o1,-112*
CC1Cc2ccccc2N1C(=O)/C=C/c1cccc(F)c1 (stereo not drawn),-170*
Cc1ccc(NC(=O)c2cccs2)cc1,-145*
COc1ccc(CC(=O)Nc2ccc(C(C)=O)cc2)cc1,-86*
COc1cccc2c(=O)c(C(=O)NCc3cccs3)c[nH]c12,-139*
COc1ccc(/C=C/C2=Nc3ccccc3NC(C)(C)C2)cc1OC,-78*
COc1ccc(NC(=S)c2ccc3ccccc3n2)cc1,-70*
COc1ccc(-c2noc(-c3cccnc3)n2)cc1OC,-159*
CCOc1ccc(-c2cc(CCCC(=O)NCCc3ccc(OC)c(OC)c3OC)no2)cc1,57
O=c1c2ccccc2nc(N/N=C/c2c(O)ccc3ccccc23)n1O,82
Brc1ccc(N/N=C(/N=Nc2nn[nH]n2)c2ccccc2)cc1,97
Cc1cccc(C(=O)NNC(=O)c2ccc(Cl)cc2)c1O,-141*
Cc1ccccc1Nc1nc(N)nc(CSc2ccc(F)cc2)n1,-125*
COc1ccc(Br)cc1/C=N/Nc1cccc(C(=O)O)c1,-76*
SMILES,aSyn 5UTR act
Cn1cnnc1Sc1ccc(/C=C/C(=O)c2ccc(O)cc2)cc1[N+](=O)[O-],-111*
O=C(Nc1ccc(SC(F)F)cc1)c1ccc(F)cc1,-163*
Cc1cc(C(=O)N/N=C/c2c[nH]c3ccccc23)cs1,-74*
CCn1c(=N)n(CC(=O)c2ccc(Cl)c(Cl)c2)c2ccccc21,-186*
O=C(O)c1ccccc1-c1ncc(-c2ccccc2)o1,-137*
CCn1nnc(NC(=O)c2ccc(-c3ccccc3[N+](=O)[O-])o2)n1,-90*
CCN(CC)c1ccc(C(=S)NC2CCCCC2)cc1,-64*
Cc1ccc(N2CCN(C(=O)c3cn(CC4CCCCC4)nn3)C(C)C2)cc1 (stereo not drawn),-154*
COc1ccc(OCc2cc(C(=O)NCC(C)Oc3cccnc3)no2)c(Cl)c1 (stereo not drawn),-85*
COc1ccccc1/C=C\C=N\NC(=O)c1ccco1,-98*
Nc1cccc(-c2nc3ccccc3s2)c1,-67*
Cc1ccc(SCCN2CCC(C)CCC2=O)cc1 (stereo not drawn),-153*
Cc1ccnc(NC(=O)Cc2ccc(-c3ccccc3)cc2)c1,-122*
Cc1ccccc1Nc1nc(N)nc(CSc2nnnn2C)n1,-109*
CCc1ccc(NC(=O)CSc2nnnn2C)cc1,-132*
Cc1ccccc1-c1nnc(SCC(=O)N2CCCC2)o1,-135*
CCOC(=O)C1(CCc2ccccc2)CCN(C(=O)Cc2nonc2C)CC1,-78*
COc1ccccc1Nc1ncnc2c1cnn2-c1cccc(C)c1,-84*
COc1ccc(-n2nc3c(c2NC(=O)COc2ccccc2)CS(=O)(=O)C3)cc1,-76*
Cc1cc(Cl)c2oc(C(=O)N(C)Cc3ccon3)c(C)c2c1,-104*
CCOC(=O)c1c(C)[nH]c(C(=O)OCC(=O)NCCc2ccc(OCC)c(OCC)c2)c1C,60
O=C(N/N=C/c1c[nH]c2ccccc12)c1sc2ccccc2c1Cl,-69*
CN1CCN(C(=S)c2ccc(-c3cccc(Cl)c3Cl)o2)CC1,-113*
COc1ccc(N2C(=O)C(=O)/C(=C(/O)c3ccc(C)cc3)C2c2cccnc2)cc1 (stereo not drawn),-62*
O=C(CNC(=O)c1cccs1)N/N=C/c1ccco1,-125*
SMILES,aSyn 5UTR act
COc1ccc(C(=O)Nc2ccccc2C(=O)O)cc1Cl,-123*
CCOc1ccc2nc(N=NC3=C(O)CC(C)(C)CC3=O)sc2c1,-98*
COc1ccccc1NC(=O)c1ccc(-c2ccccc2F)o1,-145*
O=C(CSCc1ccccc1Cl)Nc1ccc2c(c1)OCCO2,-152*
COc1cccc(-c2nc(-c3ccccn3)no2)c1OC,-219*
COc1ccc(C(=O)Nc2ccnc(-c3cccnc3)n2)cc1,-166*
Cc1cc(/C=C(\C#N)C(=O)NC2CCCCCC2)c(C)n1C,-74*
CN(C)c1cccc(C(=O)NCC(c2ccco2)N(C)C)c1 (stereo not drawn),-75*
Cc1ccc(NC(=O)c2nsc(Cl)c2Cl)cc1,-113*
CCOC(=O)c1oc2ccc(CNCCO)c(Cl)c2c1C,-63*
O=[N+]([O-])c1cccc(-c2ccc(C(=S)N3CCOCC3)o2)c1,-107*
CS(=O)(=O)Nc1ccccc1C(=O)N1CCN(c2ccccc2)CC1,-73*
N#CCC(=O)Nc1ccc(C(=O)OCC(=O)c2ccc3c(c2)OCO3)cc1,-89*
COc1cc(C2c3cc4c(cc3C(OC3OC5COC(c6cccs6)OC5C(O)C3O)C3COC(=O)C23)OCO4)cc(OC)c1O (stereo not drawn),82
CC(/C=N/NC(=O)Cc1cccs1)=C\c1ccco1,-98*
Cc1csc(NC(=O)c2sc3nc(-c4cccs4)ccc3c2N)n1,-228*
C(=N\Nc1nc2ccccc2s1)/c1ccc2c(c1)OCO2,-190*
O=C(NCC1CCCO1)c1cc(-c2ccc(Cl)cc2Cl)on1 (stereo not drawn),-164*
O=C(OCc1nc2ccccc2s1)c1ccco1,-97*
Cc1ccc(Cn2ccc(-c3cnc(-c4ccccc4)s3)n2)cc1,-128*
CC1=CC(=C2C(=O)c3ccccc3C2=O)C=C(C)N1Cc1ccco1,-217*
CC(/C=N/Nc1nc2ccccc2[nH]1)=C\c1ccccc1,-70*
NC(=O)c1c(NC(=O)c2ccc(F)cc2)sc2c1CCC2,-184*
Cc1cc2oc3ccc(NCCCN4CCOCC4)cc3c(=O)c2cc1C,-97*
CC(=O)c1ccc(NC(=O)Nc2ccc([N+](=O)[O-])cc2)cc1,-148*
SMILES,aSyn 5UTR act
O=C1c2ccccc2C(=O)N1CCOc1cccc(Br)c1,-71*
CNC(=S)N/N=C/c1c(C)nn(-c2ccccc2)c1Cl,-89*
CCN(CC)C(=O)c1cc(-c2ccc3c(c2)OCO3)on1,-132*
O=C(Cc1ccccc1[N+](=O)[O-])NCc1ccc(Cl)cc1Cl,-142*
CCN(CC)C(=S)SCC(=O)c1ccccc1,-165*
Cc1cccnc1NC(=S)NC(=O)/C=C/c1ccco1,-89*
CCOc1ccc(C(=S)NC2CCCCC2)cc1,-100*
CN(C)CC/C=C1/c2ccccc2CS(=O)(=O)c2ccccc21,-74*

# Screens deposited in PubChem by Broad Institute.
